ST2 inh: inhibitors of human ST2 (IL1RL1) binding to IL-33, primary screen, biochemical, AlphaLISA. Interleukin-1 receptor-like 1 (Homo sapiens), Q01638. AlphaLISA ST2-Fc/biotin-IL-33 interaction, 1 h. inhibition, % for hits at 17 µM. 2.3% of 78,000 active. AID 1259354, 2018; in the data active = inhibition above about 30%
Large screens that a line does not name were inactive; ! = not confirmed by another sample. The entries come from a sample that favours hits as a whole.

COc1ccc(OC)c(C2C(C(=O)Nc3ccc(C)cn3)=C(C)NC3=C2C(=O)CCC3)c1 (stereo not given)	none
COc1ccc(N2C(=O)[C@@H]3C4c5ccccc5C(C(C)O)(c5ccccc54)[C@@H]3C2=O)cc1 (stereo not given in full)	none
Cn1c(=O)c2cc(S(=O)(=O)N3CCN(Cc4ccccc4)CC3)ccc2n(C)c1=O	none
CC(=O)c1ccc(N2CCN(C(=O)Cn3c(=O)[nH]c4ccsc4c3=O)CC2)cc1	none
COc1cccc(N2CC(NC(=O)C(C)(C)C)CC2=O)c1 (stereo not given)	none
CCN(CC)C(=O)Cn1c(=O)n(CC(=O)NCc2ccc(C)cc2)c(=O)c2sccc21	none
CCOC(=O)c1ccc2[nH]cc(C(=O)c3ccc(C)cc3)c(=O)c2c1	none
Cc1ccc(C2C(C#N)=C(N)SC(N)=C2C#N)o1	ST2 inh 32%
Cc1cc(Cl)ccc1NC(=O)Cc1cccs1	none
Cc1ccc(OCC(=O)N2CCN(c3ccccc3)CC2)cc1C	none
CC1CCN(C(=O)Cn2c(=O)n(-c3ccc(F)cc3F)c(=O)c3sccc32)CC1	none
Cc1ccc(OCCCN2CCCCC2)c([N+](=O)[O-])c1	none
Cc1ccc(N2C(=O)CSC2c2ccccc2Cl)cc1 (stereo not given)	ST2 inh 32%
O=C1CC(Cc2ccccc2)C(=O)N1c1ccccc1 (stereo not given)	none
CCSC1=N/C(=C\c2c(OC)cc(OC)cc2OC)C(=O)S1	ST2 inh 38%
CCC(=O)Nc1ccc(NC(=O)Cn2nc(C)c(C)c2C)cc1Cl	none
c1ccc2sc([C@H]3CCNC3)nc2c1	ST2 inh 32%
O=C(c1cccc(F)c1)N1CCN(c2ccc([N+](=O)[O-])c(NCc3ccccc3)c2)CC1	ST2 inh 36%
CC(C)(C)c1ccc(C(=O)N(c2ccc(F)cc2)C2C=CS(=O)(=O)C2)cc1 (stereo not given)	none
CN(CC1(CO)CCOCC1)c1nc(-c2cccnc2)nc2c1CNC2	none
COc1ccccc1N1C(=N)S/C(=C/c2ccc(Br)c([N+](=O)[O-])c2)C1=O	none
COc1ccc(S(=O)(=O)N=C2C(C)=CC(=O)C=C2C)cc1	none
COc1ccc(C(=O)Nc2cc(N3CCCS3(=O)=O)ccc2C)cc1OC	none
O=S(=O)(Nc1ccccc1Cl)c1cccnc1	none
CCNC(=O)[C@@H]1C[C@H](N)CN1C(=O)c1ccc(C(C)C)n(C)c1=O	none
C=CCN1C(=O)/C(=c2/sc3nc4ccccc4n3c2=O)c2ccccc21	ST2 inh 31.0%
OC1(c2ccccc2)CCN(Cc2cnc3c(-c4ccccc4)cnn3c2)CC1	ST2 inh 33.0%
O=C(Nc1ccc(S(=O)(=O)Nc2nccs2)cc1)c1ccccc1	none
Cc1ccccc1N1C(N)=C(C#N)C(c2ccc(F)cc2)C2=C1CCCC2=O (stereo not given)	none
COc1cc2c(C(=O)NCCN3CCOCC3)cn(CC(C)C)c(=O)c2cc1OC	none
Cc1csc(=Nc2ccccc2)n1CC(O)c1ccc([N+](=O)[O-])cc1 (stereo not given)	ST2 inh 39.0%
Cc1ccccc1C(=O)N1CCN(c2ccc([N+](=O)[O-])c(NCCc3ccccc3)c2)CC1	none
O=c1/c(=C/c2ccc(-c3cccc([N+](=O)[O-])c3)o2)sc2nc3ccccc3n12	none
O=C(Nc1nc(-c2cccs2)cs1)c1ccc(Br)cc1	none
O=C(c1ccc(F)cc1)N1CCN=C1SCc1ccc(Br)cc1	none
O=C(c1nn2c(c1Cl)NC(c1ccco1)CC2C(F)(F)F)N1CCOCC1 (stereo not given)	none
COc1cccc(CN2CCN(C(=O)c3cc(OC)c(OC)c(OC)c3)CC2)c1OC	none
COc1ccccc1-c1cc(C(=O)Nc2sc3c(c2C#N)CCCC3)no1	none
CN(C)c1ccc(C(=O)Nc2nc3ccc(Cl)cc3s2)cc1	none
COc1ccc(OCCN(C)Cc2ccccc2)cc1	none
CCSC1=N/C(=C\c2cc3c(cc2Cl)OCO3)C(=O)S1	none
O=c1ccn(-c2ccccc2)[nH]1	none
CN1CCN(c2cc(N3CCN(CCO)CC3)ccc2[N+](=O)[O-])CC1	none
O=C(C1CCCCC1)N1CCN(c2cccc(Cl)c2)CC1	none
Cc1ccc(-c2n[nH]c(=O)c3ccccc23)cc1S(=O)(=O)N1CCCCC1	none
CCOc1cccc2cc(C(=O)NC(C)=O)c(=Nc3ccccc3OC)oc12	none
Cc1c(C=O)c2ccccc2n1CC(=O)Nc1ccc(Br)cc1	none
Nc1nonc1-c1nc2ccccc2n1CC(=O)Nc1ccccc1C(F)(F)F	none
CCOC(=O)Cn1c(=O)n(-c2ccc(F)cc2)c2nc(-c3cccc(Cl)c3)nc(C(N)=O)c21	none
O=[N+]([O-])c1cc2c(cc1CN1CCN(c3ccc(F)cc3)CC1)OCO2	ST2 inh 36%

High-throughput results: PubChem, Paczesny and Yang Labs, IUPUI and University of Michigan
